For one experiment, the system named is PIK3CD. As to conditions: concentration: 1 μM, replicates: in singlicate, n = 1.
A further experiment deals with PIK3CG. As to conditions: concentration: 1 μM, replicates: in singlicate, n = 1.
The subject of the next experiment is T1, PIK4CB.
T1 construct: gene PI4KB
As to conditions: concentration: 1 μM, replicates: in singlicate, n = 1.

The subject of a further experiment is PIKFYVE. The settings on record: concentration: 1 μM, replicates: in singlicate, n = 1.
The test system of the next experiment is PIM1. As to conditions: concentration: 1 μM, replicates: in singlicate, n = 1.
The test system of the next experiment is PIM2. As to conditions: concentration: 1 μM, replicates: in singlicate, n = 1.
Another experiment concerns PIM3. As to conditions: concentration: 1 μM, replicates: in singlicate; n = 1.
A further experiment relates to PIP5K1A. The settings on record: concentration: 1 μM, replicates: in singlicate; n = 1.
Another experiment concerns PIP5K1C. The settings on record: concentration: 1 μM, replicates: in singlicate, n = 1.
Another experiment concerns PIP5K2B. The settings on record: concentration: 1 μM, replicates: in singlicate; n = 1.
A further experiment deals with T2, PIP5K2C.
T2 construct: gene PIP4K2C
The settings on record: concentration: 1 μM, replicates: in singlicate, n = 1.

In a further experiment the test system is T3, PKAC-alpha.
T3 construct: gene PRKACA
As to conditions: concentration: 1 μM, replicates: in singlicate, n = 1.

The subject of the next experiment is T4, PKAC-beta.
T4 construct: gene PRKACB
As to conditions: concentration: 1 μM, replicates: in singlicate, n = 1.

The subject of another experiment is PKMYT1. As to conditions: concentration: 1 μM, replicates: in singlicate; n = 1.
A further experiment concerns PKN1. The settings on record: concentration: 1 μM, replicates: in singlicate, n = 1.
Another experiment relates to PKN2. The settings on record: concentration: 1 μM, replicates: in singlicate, n = 1.
The next experiment relates to PLK1. As to conditions: concentration: 1 μM, replicates: in singlicate, n = 1.
For a further experiment, the system named is PLK2. The settings on record: concentration: 1 μM, replicates: in singlicate, n = 1.
A further experiment deals with PLK3. The settings on record: concentration: 1 μM, replicates: in singlicate, n = 1.
A further experiment has as its system PLK4. The settings on record: concentration: 1 μM, replicates: in singlicate, n = 1.

Where “and” joins values, the source holds several entries; their conditions need not be identical. Identical values can stand only once. Like-named read-outs stand apart in the source and are kept apart here.
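Further: KINOMEscan kinase panel screen.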

For the molecule `CS(=O)(=O)CCNCc1nc(-c2ccc3ncnc(Nc4ccc(OCc5cccc(F)c5)c(Cl)c4)c3c2)cs1.Cl` [GW583340], the “%Inh” value with PIK3CD is on record as 29%; in the experiment on PIK3CG it was 0%; in the experiment with PIK4CB, 26%; with PIKFYVE it was 0%; with PIM1 it was 20%; in the experiment with PIM2, 0%. Moreover, the “%Inh” value was found to be 8% in the experiment with PIM3; 1% in the experiment with PIP5K1A; 38% in the experiment on PIP5K1C; 0% in the experiment with PIP5K2B; 24% with PIP5K2C; 0% in the experiment with PKAC-alpha. The “%Inh” value in the experiment on PKAC-beta, in the experiment with PKMYT1, with PKN1, in the experiment on PKN2, in the experiment with PLK1 and in the experiment with PLK2 was 0% throughout. The “%Inh” value in the experiment with PLK3 turned out to be 0%; in the experiment on PLK4, 3%.
For `FC(F)(F)c1ccc(-c2nn3ncccc3c2-c2ccnc(Nc3cccc(C(F)(F)F)c3)n2)cc1` [GW828205], the “%Inh” value with PIK3CD was found to be 0%; in the experiment on PIK3CG, 0%; in the experiment on PIK4CB, 0%; in the experiment on PIKFYVE it was 0%; in the experiment with PIM1, 12%; with PIM2, 17%. For the same molecule, the “%Inh” value came to 32% in the experiment with PIM3; 53% with PIP5K1A; 0% in the experiment with PIP5K1C; 0% with PIP5K2B; 3% in the experiment on PIP5K2C; 0% with PKAC-alpha. The “%Inh” value worked out at 24% with PKAC-beta; 15% with PKMYT1; 0% with PKN1; 0% in the experiment on PKN2; 0% in the experiment with PLK1; 0% in the experiment on PLK2. The “%Inh” value in the experiment on PLK3 stood at 18%; in the experiment on PLK4, 0%.
On to `CCn1c(-c2ccncc2)nc2cnccc21` [SB-735216], for which the “%Inh” value with PIK3CD came to 0%; in the experiment on PIK3CG, 14%; in the experiment with PIK4CB, 21%; with PIKFYVE it was 0%; with PIM1 it was 0%; in the experiment with PIM2, 0%. For the same molecule, the “%Inh” value in the experiment with PIM3 came out at 21%; with PIP5K1A, 28%; in the experiment on PIP5K1C, 0%; in the experiment on PIP5K2B, 23%; with PIP5K2C, 0%; in the experiment with PKAC-alpha, 0%. Besides, the “%Inh” value in the experiment with PKAC-beta is on record as 3%; with PKMYT1, 6%; with PKN1, 2%; with PKN2, 20%; in the experiment on PLK1 it was 28%; in the experiment on PLK2, 37%. In addition, the results for the “%Inh” value in the experiment on PLK3 and in the experiment on PLK4 were 16% and 0%, respectively.
As for `FC(F)(F)c1ccc(-c2cc(-c3c[nH]nc3-c3ccccn3)ccn2)cc1` [GW599550], the “%Inh” value was found to be 0% in the experiment with PIK3CD; 1% in the experiment on PIK3CG; 0% in the experiment with PIK4CB; 22% with PIKFYVE; 19% in the experiment with PIM1; 0% in the experiment with PIM2. For the same molecule, the “%Inh” value in the experiment with PIM3 came out at 51%; in the experiment with PIP5K1A, 18%; with PIP5K1C, 74%; with PIP5K2B, 17%; with PIP5K2C it was 59%; with PKAC-alpha, 10%. In addition, the “%Inh” value in the experiment on PKAC-beta is listed as 6%; in the experiment with PKMYT1 it was 0%; in the experiment on PKN1, 0%; in the experiment with PKN2 it was 0%; in the experiment with PLK1, 0%; in the experiment with PLK2, 0%. Further, the figures for the “%Inh” value in the experiment with PLK3 and in the experiment with PLK4 were 0% and 10%, respectively.
For the molecule `Nc1n[nH]c2nnc(-c3ccccc3)cc12` [SB-517389], the “%Inh” value in the experiment with PIK3CD was 0%; in the experiment on PIK3CG, 0%; with PIK4CB, 8%; in the experiment with PIKFYVE, 0%; with PIM1 it was 8%; with PIM2, 0%. In addition, the “%Inh” value in the experiment with PIM3 is on record as 0%; in the experiment with PIP5K1A it was 0%; in the experiment with PIP5K1C it was 0%; in the experiment on PIP5K2B it was 18%; in the experiment on PIP5K2C it was 7%; with PKAC-alpha, 0%. Further, the “%Inh” value in the experiment on PKAC-beta was 0%; in the experiment with PKMYT1 it was 0%; with PKN1, 7%; in the experiment on PKN2, 0%; in the experiment with PLK1, 0%; in the experiment with PLK2, 35%. In addition, the “%Inh” value in the experiment on PLK3 is 33%; in the experiment on PLK4 it was 9%.
With `Cc1cccc(-c2nc(Nc3ccc4[nH]nnc4c3)c3ccccc3n2)n1` [GW867587], the “%Inh” value with PIK3CD was 0%; with PIK3CG, 0%; in the experiment on PIK4CB it was 0%; in the experiment with PIKFYVE, 13%; with PIM1 it was 17%; with PIM2 it was 0%. Further, the “%Inh” value with PIM3 was determined as 2%; with PIP5K1A, 27%; with PIP5K1C it was 0%; with PIP5K2B it was 0%; with PIP5K2C, 0%; in the experiment with PKAC-alpha, 0%. Also, the “%Inh” value with PKAC-beta, in the experiment with PKMYT1, with PKN1, in the experiment with PKN2, in the experiment with PLK1 and with PLK2 was 0% throughout. Besides, the “%Inh” value in the experiment on PLK3 and in the experiment with PLK4 was 0% throughout.
For the molecule `COc1ccc(-c2nc3n(c2-c2ccncc2)CCC3)cc1` [SKF-104493], the “%Inh” value in the experiment with PIK3CD (1 µM) is 5% and 25%; with PIK3CG (1 µM) it was 11% and 1%; in the experiment on PIK4CB (1 µM) it was 0% and 10%; with PIKFYVE (1 µM), 11% and 0%; in the experiment on PIM1 (1 µM), 0% and 50%; in the experiment with PIM2 (1 µM), 2% and 0%. In addition, the “%Inh” value with PIM3 was 0%; with PIP5K1A, 27%; in the experiment on PIP5K1C (1 µM), 25% and 5%; in the experiment on PIP5K2B it was 0%; with PIP5K2C (1 µM), 0% and 9%; with PKAC-alpha (1 µM), 5% and 0%. The “%Inh” value in the experiment on PKAC-beta (1 µM) was 7% and 0%; in the experiment on PKMYT1, 0%; with PKN1 (1 µM) it was 7% and 0%; in the experiment on PKN2 (1 µM), 23% and 0%; in the experiment on PLK1 (1 µM), 22% and 0%; with PLK2 (1 µM), 11% and 0%. The “%Inh” value in the experiment with PLK3 (1 µM) is 1% and 0%; in the experiment with PLK4 (1 µM), 0% and 15%.
Take `Cc1cc(N2CCC(NS(=O)(=O)c3ccc(F)cc3)CC2)nc(Nc2cccc(C#N)c2)n1.O=C(O)C(F)(F)F` [GSK1653537]: the “%Inh” value with PIK3CD is listed as 0%; in the experiment with PIK3CG, 15%; with PIK4CB, 10%; in the experiment on PIKFYVE, 0%; in the experiment with PIM1, 25%; in the experiment on PIM2, 9%. In addition, the “%Inh” value in the experiment with PIM3 is recorded as 0%; in the experiment with PIP5K1A, 0%; in the experiment with PIP5K1C it was 0%; in the experiment on PIP5K2B, 6%; in the experiment with PIP5K2C, 4%; in the experiment with PKAC-alpha, 3%. Moreover, the “%Inh” value was 0% with PKAC-beta; 0% in the experiment with PKMYT1; 23% with PKN1; 0% in the experiment on PKN2; 5% in the experiment with PLK1; 0% in the experiment on PLK2. Also, the “%Inh” value with PLK3 and in the experiment with PLK4 was 0% in each case.
For `COC(=O)c1cccc(NC(=O)NCCNc2ccnc(Nc3ccc(F)cc3)n2)c1` [GSK1379883], the “%Inh” value in the experiment on PIK3CD was 0%; in the experiment with PIK3CG, 8%; with PIK4CB it was 0%; with PIKFYVE, 1%; in the experiment with PIM1, 0%; in the experiment with PIM2, 0%. The “%Inh” value came out at 0% in the experiment on PIM3; 34% with PIP5K1A; 56% in the experiment on PIP5K1C; 5% in the experiment with PIP5K2B; 22% in the experiment on PIP5K2C; 3% in the experiment with PKAC-alpha. For the same molecule, the “%Inh” value stood at 0% in the experiment on PKAC-beta; 10% in the experiment with PKMYT1; 3% in the experiment on PKN1; 0% in the experiment on PKN2; 4% in the experiment with PLK1; 0% in the experiment on PLK2. In addition, the “%Inh” value in the experiment with PLK3 and in the experiment on PLK4 was 0% in each case.
`Nc1nc(-c2ccc3c(N)n[nH]c3c2)cc(N2CCCCC2)n1` [GSK2228768]: the “%Inh” value with PIK3CD, with PIK3CG, in the experiment on PIK4CB, in the experiment on PIKFYVE, in the experiment with PIM1 and in the experiment on PIM2 was 0% in each case. Further, the “%Inh” value in the experiment on PIM3 was determined as 0%; in the experiment with PIP5K1A, 0%; in the experiment with PIP5K1C, 31%; with PIP5K2B, 4%; with PIP5K2C, 0%; in the experiment with PKAC-alpha, 56%. Moreover, the “%Inh” value amounted to 0% with PKAC-beta; 13% with PKMYT1; 18% with PKN1; 0% with PKN2; 0% in the experiment on PLK1; 0% in the experiment with PLK2. Moreover, the “%Inh” value in the experiment on PLK3 and with PLK4 was 0% throughout.

The values are drawn from publication PMC5540273 (PLoS ONE, 2017).
